Measurements taken from PubChem BioAssay AID1053117 (Broad Institute, 2014).
Potency and affinity values are given separately. Values without a mark were called inactive.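 Rule for the calls: active = compounds lowering cell ATP signal with a fitted half-effect dose at most twice the top valid dose; inconclusive = flat curve with 30 to 70% signal loss, or bad fit; inactive = wrong direction, flat within 30%, or weaker than limit.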

Test: HEK293 cell cytotoxicity, dose response, cytotoxicity control, cherry-picks, set 5 (AID 1053117);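 note: more negative means greater loss of ATP signal and more cytotoxicity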
Settings: HEK293T viability, CellTiter-Glo ATP luminescence, 72 h; series mostly up to 26 µM; activity change, negative = cytotoxicity: at the top concentration
For `C[C@@H](O)C#Cc1ccc2c(c1)O[C@@H](CN(C)C)[C@@H](C)CN([C@@H](C)CO)S2(=O)=O`, the “activity change, negative = cytotoxicity” value was -7.13%.
With `COC(=O)C[C@H]1CC[C@@H]2[C@H](COc3ccc(NC(=O)Cc4cccs4)cc3C(=O)N2C)O1` the “activity change, negative = cytotoxicity” value was -0.923% [at 23.5 µM].
In the case of `C[C@H](CO)N1C[C@H](C)[C@H](CN(C)Cc2ccccc2)Oc2ncc(-c3ccccc3)cc2C1=O`, the “activity change, negative = cytotoxicity” value is reported as -17.3%.
With `CN(C)C(=O)c1ccc(-c2ccc3c(c2)[C@H]2[C@H](CCN2C(=O)c2ccc(F)cc2)[C@@H](CO)N3C)cc1` the “activity change, negative = cytotoxicity” value was -39.6% [at 23.5 µM].
In the case of `O=C(Nc1ccccc1F)N1C[C@@H]2[C@H](c3ccccc31)[C@H](CO)N2C(=O)C1CCOCC1`, the “activity change, negative = cytotoxicity” value is reported as -4.17% [at 23.5 µM].
In the case of `CCOC(=O)c1cnc(SCc2nc(N)nc(Nc3ccc(OC)cc3)n2)nc1N`, the “activity change, negative = cytotoxicity” value is reported as -16.9%.
For `C[C@H](CO)N1C[C@H](C)[C@H](CN(C)C)Oc2cc(C#C[C@@H](C)O)ccc2S1(=O)=O`, the “activity change, negative = cytotoxicity” value was -0.273%.
In the case of `COC(=O)C[C@H]1CC[C@@H]2[C@@H](COc3ccc(NC(=O)Cc4cccs4)cc3C(=O)N2C)O1`, the “activity change, negative = cytotoxicity” value is reported as -12.4%.
For `C[C@@H]1CN([C@@H](C)CO)C(=O)c2cc(NC(=O)CCCN(C)C)ccc2O[C@@H]1CN(C)Cc1ccc(-c2ccccc2)cc1`, the “activity change, negative = cytotoxicity” value was -15.1% [at 23.5 µM].
For `COCC(=O)Nc1ccc2c(c1)C(=O)N(C)[C@H]1CC[C@@H](CC(=O)NCc3ccccc3Cl)O[C@H]1CO2`, the “activity change, negative = cytotoxicity” value was 0.812%.
In the case of `C[C@@H]1CN([C@H](C)CO)C(=O)c2cc(-c3ccccc3)cnc2O[C@@H]1CN(C)Cc1ccccc1`, the “activity change, negative = cytotoxicity” value is reported as -14.5%.
In the case of `COC(=O)c1cn(CC(=O)NCc2ccco2)c2ccccc12`, the “activity change, negative = cytotoxicity” value is reported as -15.6%.
With `O=C(c1cccnc1)N1C[C@@H]2[C@H](c3ccccc31)[C@H](CO)N2CC1CCCC1` the “activity change, negative = cytotoxicity” value was -19.3% [at 23.5 µM].
With `C[C@H](O)C#Cc1ccc2c(c1)O[C@H](CN(C)C)[C@@H](C)CN([C@@H](C)CO)S2(=O)=O` the “activity change, negative = cytotoxicity” value was -12.8%.
In the case of `C[C@@H]1CN([C@H](C)CO)C(=O)c2cccc(NC(=O)Nc3ccc(C(F)(F)F)cc3)c2O[C@H]1CN(C)C(=O)Nc1cccc2ccccc12`, the “activity change, negative = cytotoxicity” value is reported as -15%.
For `COCC(=O)Nc1ccc2c(c1)C(=O)N(C)[C@@H]1CC[C@H](CC(=O)NCc3ccccc3Cl)O[C@H]1CO2`, the “activity change, negative = cytotoxicity” value was -9.44%.
In the case of `C[C@@H]1CN([C@@H](C)CO)C(=O)c2cccc(NC(=O)Nc3ccc(C(F)(F)F)cc3)c2O[C@H]1CN(C)C(=O)Nc1cccc2ccccc12`, the “activity change, negative = cytotoxicity” value is reported as -26.5%.
For `COCC(=O)Nc1ccc2c(c1)C(=O)N(C)[C@@H]1CC[C@H](CC(=O)NCc3ccccc3Cl)O[C@@H]1CO2`, the “activity change, negative = cytotoxicity” value was -5.74%.
